High-throughput results (PubChem BioAssay)
The list is not random: actives were taken first. Their share in the collection is about 2.1%.
Abeta rescue – restores growth of yeast expressing A-beta42 peptide; hit rate 0.063% among 410,000; yeast expressing A-beta42, growth rescue, OD600, 48 h; response scale: 0% DMSO, 100% iron-clioquinol control; Potency, µM (highest dose often 46.1 µM), most hits filed as activators; note: nearly all actives have a fitted effect of over 55% in size
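Yeast growth medium received pinned compounds, then yeast cells expressing toxic A-beta were added; plates incubated at 30 C for 48 hr. Growth read as absorbance at 600 nm, normalized to DMSO and equimolar FeCl3 plus clioquinol controls.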
TDP-43 yeast inh – TDP-43 toxicity inhibition in yeast. TDP-43 expressing yeast growth rescue, BacTiter-Glo, 24 h. Potency, µM (highest dose often 46.1 µM), for the others: top-dose growth rescue (activation), actives largely listed as activators. hit rate 1.8% among 410,000. AID 652104; note: % of control where 0% means no effect; nearly all actives have a fitted effect of over 50% in size
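In this qHTS, compounds that restore growth of yeast expressing TDP-43 appear as activators. Cells (OD600=0.02, galactose medium, raffinose-pregrown) are incubated with compound 24 hr at 30 deg C and growth is quantified by BacTiter-Glo.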
FUS suppressor – rescues growth of FUS-expressing yeast; S. cerevisiae FUS-expressing, growth rescue, OD600, 24 h; Potency, µM (series often up to 76.6 µM), usual class: activators; hit rate 0.24% among 390,000;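 note: plate controls were DMSO vehicle for no effect and reference control for full effect; nearly all actives have a fitted effect of over 55% in size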
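Galactose (2%) drives FUS expression in yeast precultured in raffinose; seeding density OD 0.005. Test compounds incubated 24hr at 30C and 99% humidity before absorbance at 600 nm was measured.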
aSyn rescue – inhibitors of alpha-synuclein toxicity in yeast; Potency, µM (doses to about 46.1 µM), inactives show top-dose growth rescue (activation), most hits filed as activators; AID 652106; Yeast expressing alpha-synuclein, growth rescue, BacTiter-Glo, 24 h; hit rate 0.14% among 370,000; note: % of control where 0% means no effect; nearly all actives have a fitted effect of over 65% in size
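Galactose-induced alpha-syn yeast (OD600=0.02, raffinose-pregrown) + pinned cpd, 24 hr, 30 deg C; growth by BacTiter-Glo luminescence. Growth restoration scores as activation.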
* = called active by the depositor; i = inactive; u = inconclusive; x = no result given; ! = not active in a repeat. Calls come from the whole dose curve; as a rule, active = well fitted curve in the direction sought with a large enough effect; inconclusive = small, poorly fitted or top-dose-only effect, or another doubt; inactive = no such curve, though single readings can be large; an effect the other way counts as inactive or inconclusive. Potency is the fitted concentration of half-maximal effect.

SMILES	Abeta rescue	TDP-43 yeast inh	FUS suppressor	aSyn rescue
CC(CCC(C)[n+]1cccc(Br)c1)[n+]1cccc(Br)c1 (stereo not drawn)	x	x	x	-10.4%
Cc1nn(-c2ccccc2C(=O)O)c(=O)c2ccccc12	i	-21.0%	i	10.0%
COc1ccccc1N1CCN(C(=O)COc2ccccc2C#N)CC1	i	u	i	x
CCOC(=O)c1cnn(-c2cccc(Cl)c2)c1C1CCN(C(=O)OC(C)(C)C)CC1	i	u	i	x
CC1CC(C)CN(C(=O)c2ccc(-c3ccc([N+](=O)[O-])cc3)o2)C1 (stereo not drawn)	i	14.1µM*	i	-14.8%
COc1cccc(C=C(C(C)=O)C(=O)c2ccccc2)c1	i	11.2µM*	i	u
COC(=O)c1cc(C(c2ccccc2O)C2CCC(C)(C)O2)n2ccccc12 (stereo not drawn)	x	x	i	x
Clc1cccc(Cc2c(-c3cccc(Br)c3)nc3ccc(Cl)cn23)c1	i	u	i	-15.4%
O=C(Nc1nnc(-c2cccs2)o1)c1cccc(C(F)(F)F)c1	6.31µM*	7.08µM*	i	3.16µM*
C[C@@H]1CCCCO[C@@H](CN(C)Cc2ccc(Cl)c(Cl)c2)[C@@H](C)CN([C@H](C)CO)C(=O)c2cc(NC(=O)Nc3ccccc3)ccc2O1	i	-3.5%	28.2µM*	-2.4%
CCCc1cc(C(=O)NNC(=S)Nc2cccc(C)c2)cs1	i	8.91µM*	x	-5.8%
Cn1nc(C(=O)NCc2ccccc2Cl)c2c1-c1ccccc1SC2	i	6.3%	i	x
Cn1c2ccccc2c(=O)c2ccc(F)cc21	i	-62.1%	i	14.1µM*
CC1(C(=O)NS(=O)(=O)c2ccccc2Cl)CCN1C(=O)C1(c2ccccc2)CCCC1 (stereo not drawn)	i	u	i	-0.7%
COc1ccc(NC(=O)Cn2c(=O)n(C(C)C)c(=O)c3oc4ccccc4c32)cc1Cl	i	25.5%	i	x
COc1ccc(N2CCN(c3nc(-c4cccs4)nc4ccccc34)CC2)cc1	i	12.6µM*	u	-8.6%
C=CCn1c(C2CC2)n[nH]c1=S	i	0.9%	i	-3.7%
COc1cc(Cl)ccc1OCc1cc(C(=O)NCC(C)(C)N2CCOCC2)no1	i	8.3%	i	-0.9%
Cc1ccc[n+](CC(=O)Nc2ccc([N+](=O)[O-])cc2)c1	i	8.91µM*	i	-11.2%
COc1ccc(CN(CCN2CCOCC2)C(=O)c2ccc(F)cc2F)cc1OC	x	x	i	x
COc1cccc(/C=C2\CC3(OC(=O)c4ccco4)CCCN2C3)c1 (stereo not drawn)	x	x	i	x
COc1nnc(-c2ccc(N3CCCCC3)c(NC(C)=O)c2)c2ccccc12	i	22.4µM*	i	6.0%
CC(=O)Nc1ccc(NCN2C(=O)C3C4CCC(C4)C3C2=O)cc1 (stereo not drawn)	i	25.1µM*	i	3.7%
Cc1onc(-c2ccccc2)c1C(=O)OCCOc1ccc([N+](=O)[O-])cc1[N+](=O)[O-]	i	12.6µM*	i	13.8%
Cc1ccccc1-c1cccc2c3c([nH]c12)[C@@H]1C[C@H]2[C@@H](CN1CC3)[C@H](C)ON2C	x	x	i	x
SMILES	Abeta rescue	TDP-43 yeast inh	FUS suppressor	aSyn rescue
COc1ccc(NC(=O)CSc2nc(N)c3cc4c(nc3n2)CCCC4)c(OC)c1	i	-32.1%	31.6µM*	4.2%
O=C(OCc1cccc(Cl)c1)c1cc([N+](=O)[O-])ccc1N1CCOCC1	i	20µM*	i	3.7%
COc1ccc(Cl)cc1NC(=O)Cn1nc(Cc2ccncc2)c2ccccc2c1=O	i	1.1%	i	x
CC1C(=O)N(Cc2cn(Cc3ccco3)nn2)CCS(=O)(=O)N1Cc1ccc(-c2ccc(Cl)c(Cl)c2)cc1 (stereo not drawn)	i	35.5µM*	u	u
O=C(COC(=O)/C=C/c1ccc(Cl)cc1)NC1CCCCCC1	i	11.3%	i	-1.4%
COc1cc2ncnc(N3CCN(C(=O)Nc4ccc(Oc5ccccc5)cc4)CC3)c2cc1OC	x	x	x	1.8%
COC(=O)[C@]12C[C@H](CC(=O)N3CCCC3)C(=O)N(Cc3ccc(Cl)cc3Cl)C1=C[C@H](C(C)(C)C)O[C@@H]2C	x	x	17.8µM*	x
N/C(=N\OC(=O)c1ccc2ccccc2c1)c1ccncc1	i	12.6µM*	i	10.2%
O=C(NCc1ccc2c(c1)OCO2)c1ccc(COc2cccc(Cl)c2)o1	u	14.1µM*	i	u
O=C(NCc1ccco1)c1ccc(N2CCCCC2)c([N+](=O)[O-])c1	i	u	i	6.1%
COCCN1C(=O)C(=O)/C(=C(/O)c2ccc(S(=O)(=O)N3CCOCC3)cc2)C1c1cccc(OC)c1 (stereo not drawn)	i	-8.0%	5.01µM*	-7.2%
